Six molecules from ChEMBL document CHEMBL1157539, “Thousands of chemical starting points for antimalarial lead identification” (Nature, 2010) can be followed below.

What all share (type): functional
For assay [1], the system named is Plasmodium falciparum. The experiment in a line: GSK_TCMDC: Inhibition of Plasmodium falciparum 3D7 in whole red blood cells, using parasite LDH activity as an index of growth. Test compounds present at 2uM.
In assay [2] the test system is Plasmodium falciparum. The assay can be described thus: GSK_TCMDC: Inhibition of Plasmodium falciparum Dd2 in whole red blood cells, using parasite LDH activity as an index of growth. Test compounds present at 2uM.
For the next assay, the system named is HepG2. The assay can be described thus: GSK_TCMDC: Percent inhibition of human HepG2 cell line. Test compounds present at 10uM.

Usually Inhibition stands for the drop in the measured response relative to a control, in per cent. Read a low Inhibition as a response near the control. As for `Cn1nc(-c2cccc(CN[C@@H]3CCc4ccc(O)cc43)c2)c2cnc(NCCCN3CCCC3)nc21`, the Inhibition is listed as 100% in the assay with Plasmodium falciparum [1], 0% in the assay on Plasmodium falciparum [2] and 9% in the assay with HepG2.
The corresponding values for `COc1ccc2[nH]ccc(=NN=Cc3ccccc3Cl)c2c1` are 100%, 99% and 29%.
Turning to `Cc1ncccc1C(=O)Nc1cccc(-c2cccc(-c3nc4cc(C(F)(F)F)ccc4[nH]3)c2)c1`, the Inhibition in the assay on Plasmodium falciparum [1] is listed as 96%; with Plasmodium falciparum [2], 30%; in the assay with HepG2, 34%.
For `CNS(=O)(=O)c1ccc2c(c1)nc(C1CCN(CC3CCC(NC(=O)/C=C/c4ccc(Cl)c(Cl)c4)CC3)CC1)n2C` (stereo not drawn) the same measures were 100%, 96% and 5%.
For `O=C(O)C(F)(F)F.S=C(Nc1cccc(Cl)c1)NC1CCN(c2ccnc3cc(Cl)ccc23)C1` (stereo not drawn) the same measures were 100%, 89% and 16%.
The corresponding values for `Fc1ccc2[nH]c(-c3ccc(-c4ccc(CNCCN5CCNCC5)cc4)cc3)nc2c1.O=C(O)C(F)(F)F` are 96%, 70% and 94%.
